In all, about 370,000 compounds went through this assay and about 6,800 (1.8%) were called active. This is one part of a sample in which actives are shown more often than they occur.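 Rule for the calls: active = activation above a cutoff set at the mean of all screened compounds plus 3 SD (cut at about 10% in these data); inactive = the rest.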

This assay relates to Nuclear hormone receptor DAF-12 (Heterodera glycines), GAL4 fusion. The experiment in a line: H. glycines DAF-12 receptor agonists, primary screen, cell-based, luminescence, HEK293, GAL4 fusion, UAS-luciferase (AID 687014).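 Note: 0% = DMSO wells and 100% = sodium butyrate wells.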 To be noted: HEK293 GAL4-hgDAF12 UAS-luciferase reporter, agonist luminescence; at 6.8 µM; active compounds read high; normalized to butyrate control. A general note: Reporter assays use an easily measured gene product as a stand-in for the process of interest.
As to `COc1cc(/C=C/C(=O)O)cc(S(=O)(=O)Nc2ccccc2SC)c1OC`, the activation is 1.71% (inactive).
In the case of `O=C(Nc1ccccc1F)c1ccc2c(c1)OCO2` it was 11.2% (active); in that of `COC(=O)[C@]12C[C@H](CC(=O)N3CCOCC3)C(=O)N(Cc3ccc(Cl)cc3Cl)C1=C[C@H](C(C)C)O[C@@H]2C1CC1`, -3.62% (inactive); in that of `O=C(CSC(=S)N1CCCCC1)c1c(F)cccc1F`, 16.9% (active).
In the case of `O=C(NN1C(=O)C2C3C=CC(C4CC34)C2C1=O)c1ccc(Cl)cc1` (stereo not drawn) it was 0.35% (inactive).
In the case of `O=C(NC1CC1)c1ccc(-c2ccccc2)cc1` it was 9.69% (inactive); in that of `COC(=O)c1c(-c2ccc(OC)cc2)c2c(c3c4cc(OC)ccc4n(S(=O)(=O)c4ccc(F)cc4)c13)C(=O)N(C)C2`, -2.44% (inactive); in that of `CCc1cc(C(=O)Nc2nnc(C3CC3)s2)sc1C`, 1.89% (inactive).
For the compound `Cc1cc(C)c2nc(N3CCC(C(=O)NCCN4CCOCC4)CC3)sc2c1`, the activation is 1.84% (inactive).
As to `CN1C(=O)c2cc(NS(C)(=O)=O)ccc2OC[C@@H]2O[C@@H](CC(=O)NCc3ccc(-c4ccccc4)cc3)CC[C@H]21`, the activation was -3.14% (inactive).
With `COc1ccc(C2CC(c3ccccc3)=NN2C(=O)c2ccc(Cl)c([N+](=O)[O-])c2)cc1` (stereo not drawn), the activation is -2.91% (inactive).
Consider `Cc1cc(NC(=O)C(C)N2C(=O)c3ccccc3S2(=O)=O)no1` (stereo not drawn), for which the activation is -0.78% (inactive).
As to `CN(C(=O)CSc1nnc(Nc2ccccc2)s1)C1CCS(=O)(=O)C1` (stereo not drawn), the activation was 1.71% (inactive).
For `Cc1ccc2nc(/C(C#N)=C\c3ccc(OC(=O)c4cccs4)cc3)[nH]c2c1`, the activation is 10.6% (active).
In the case of `Cc1cc(C)c(C#N)c(SCC(=O)NN2CC(=O)N(c3ccccc3F)CC2=O)n1` it was -2.6% (inactive); in that of `CCC(=O)Nc1ccc2c(c1)C(=O)N(C)[C@@H]1CC[C@@H](CC(=O)NCCc3ccccc3)O[C@H]1CO2`, 0.93% (inactive).
Regarding `CCCCn1nc(C(=O)N2CCc3ccccc32)c2ccccc2c1=O`, the activation was -0.16% (inactive).
In the case of `COc1cc(C(=O)Nn2c(O)c(C3=c4ccccc4=NC3=O)sc2=S)ccc1O`, the activation was 5.04% (inactive).
Consider `CNc1cncc(-c2cccc(C(=O)N3CCOCC3)c2)n1`, for which the activation was -2.58% (inactive).
For the compound `CCC(=O)Nc1sc(C(=O)Nc2ccccc2)c(C)c1C(=O)OC`, the activation was 13.4% (active).
In the case of `Cc1[nH]nc2c1C(c1ccc(Br)cc1)NC2=O` (stereo not drawn) it was 0.07% (inactive).
In the case of `CCOc1ccc(C(=O)Nc2ccc(CN3CCOCC3)cc2)cc1Cl` it was -0.68% (inactive).
Consider `Cc1ccc(NC(=O)c2ccco2)cc1`, for which the activation was 13.3% (active).
In the case of `O=C(CSc1nnc(-c2ccccc2)n1Cc1ccco1)Nc1ccccc1-c1ccccc1` it was 0.11% (inactive); in that of `C=CC[C@]12C[C@@]3(O[C@H](c4ccc(C(F)(F)F)cc4)N=C3C[C@H](c3ccc(OC)cc3)[C@H]1C)N(C1CCN(Cc3ccccc3)CC1)C2=O`, 0.9% (inactive); in that of `Cc1cccc(NC(=O)/C=C/c2ccc3c(c2)OCO3)n1`, 17.7% (active).
In the case of `COc1ccc(OCc2cc(C(=O)N3CCCC3)no2)c2ccccc12` it was 7.54% (inactive); in that of `COC(=O)c1ccccc1Oc1c(F)c(F)nc(N2CCOCC2)c1F`, -0.09% (inactive).
In the case of `COC(=O)[C@]12C[C@H](CC(=O)NCc3ccccc3)C(=O)N(CCc3ccc(OC)c(OC)c3)C1=C[C@H](C(C)(C)C)O[C@@H]2C` it was 0.98% (inactive).
Take `O=C(OCC#CCSc1nnc(-c2ccco2)o1)c1ccc(F)cc1`: the activation was -3.04% (inactive).
In the case of `Cc1nc(N2CCOCC2)sc1C(=O)NN` it was -4.56% (inactive); in that of `O=C(c1cnn2ccccc12)N1CCc2ccccc21`, 16.5% (active); in that of `Cc1cccc(C(=O)Nc2c(-c3ccc(F)cc3)nc3ncccn23)c1`, -2.47% (inactive).
In the case of `CC1CCCCC1NC(=O)Cn1c(=O)cnc2ccccc21` (stereo not drawn) it was -0.26% (inactive); in that of `O=S(=O)(c1ccccc1)N1CCC(c2nc3ccccc3o2)CC1`, -0.98% (inactive); in that of `CC1(C(=O)Nc2cccc(Oc3ccccc3)c2)CCN1Cc1ccccc1Cl` (stereo not drawn), -0.38% (inactive).
In the case of `Nc1ccccc1-c1nc2ccncc2[nH]1` it was 3.95% (inactive); in that of `CC(=NNC(=S)N1CCCCCC1)c1ccccn1`, 2.43% (inactive).
For the compound `Cc1ccc(-n2c(SCC(=O)Nc3ccc(S(=O)(=O)Nc4nccs4)cc3)nnc2-c2ccccn2)cc1`, the activation is -1.35% (inactive).
With `O=C(Nc1ncccc1O)c1ccc(C(=O)c2ccccc2)cc1`, the activation was 85% (active).
In the case of `Cc1ccc(Cc2c(-c3ccc(Cl)cc3)nc3c4ccccc4ccn23)cc1` it was 4.25% (inactive); in that of `CC(=O)Oc1ccc2c(=O)oc(-c3ccc([N+](=O)[O-])cc3)nc2c1`, 0.03% (inactive).
On to `COCCNC(=O)Nc1ccc2nc(-c3ccco3)c(-c3ccco3)nc2c1`, for which the activation was -6.29% (inactive).
In the case of `Cc1cc(OCc2cc(C(=O)NCc3cc(C(C)C)no3)no2)cc(C)c1Cl`, the activation was 15.1% (active).
Regarding `CCOC(=O)C1CSCCS(=O)(=O)N1Cc1ccc(Cl)cc1` (stereo not drawn), the activation was -2.53% (inactive).
In the case of `CN1CCN(/N=C/c2ccc(-c3ccc([N+](=O)[O-])cc3)o2)CC1` it was 10.5% (active).
In the case of `Cn1c(NCc2cccnc2)nc2cc(-c3ccc(F)cc3)sc2c1=O` it was 8.39% (inactive); in that of `O=C(CNC(=O)c1ccc2ccccc2c1)Nc1ncccc1O`, 4.2% (inactive); in that of `O=C(Nc1ccc(F)cc1)C(CCc1ccccc1)N1CCN(CC(=O)N2CCCC2)CC1` (stereo not drawn), -2.94% (inactive).
As to `Cc1ccc(N/C=C/C(=O)c2ccccc2)cc1C`, the activation is 19.8% (active).
In the case of `C[C@H]1[C@H](c2ccccc2)Oc2cc(Br)ccc2S(=O)(=O)N1Cc1cccc(F)c1` it was -2.03% (inactive); in that of `CCc1nonc1NC(=O)c1oc2ccc(Cl)cc2c1C`, 3.2% (inactive); in that of `COc1cccc(NC(=O)CSc2nccn(-c3ccc4c(c3)OCCO4)c2=O)c1`, 0.16% (inactive).
As to `COc1ccc(/C=C2\N=C3CCCN3C2=O)cc1`, the activation was 13% (active).
As to `CCOC(=O)[C@@]12CCC3=C1N(CCC3)C(=O)[C@H](CC(=O)N1CCN(C(=O)c3ccco3)CC1)C2`, the activation is -0.79% (inactive).
In the case of `O=C(OCc1nnc(-c2ccccc2)o1)c1ccc2c(c1)C(=O)N(CCc1ccccc1)C2=O` it was -0.76% (inactive); in that of `O=C1CN(C(=O)c2ccccc2F)C(c2ccc(F)cc2)c2cc(F)ccc2N1` (stereo not drawn), -3.72% (inactive); in that of `COc1ccc(-c2cc(C3CCN(c4ncccc4[N+](=O)[O-])CC3)[nH]n2)cc1`, -1.82% (inactive).
In the case of `COc1ccc(-c2csc(Cc3nc(O)cs3)n2)cc1` it was 21.6% (active); in that of `Cc1cc(NC(=O)CSc2nnnn2-c2ccc(F)cc2)no1`, 1.39% (inactive).
In the case of `COC(=O)Cc1nnn2c1[C@H](C)[C@@H](OC)c1cc(Br)ccc1-2` it was 3.49% (inactive).
Take `CC(=O)OC[C@@H]1CN(Cc2ccccc2)C[C@H](n2cnc3c(NCc4ccco4)ncnc32)O1`: the activation was 1.43% (inactive).
Take `COc1ccc(C(=O)NCC[N+](C)(C)C)cc1`: the activation is -0.85% (inactive).
In the case of `CC1CN(C(=S)Nc2ccc(S(N)(=O)=O)cc2)CC(C)O1` (stereo not drawn) it was 0.5% (inactive); in that of `O=S1(=O)c2c(cccc2N2CCCCC2)O[C@H](COCc2ccccc2)CN1C1CC1`, -1.38% (inactive); in that of `Cc1ccccc1NC(=O)COC(=O)c1ccc(Sc2ncn[nH]2)c([N+](=O)[O-])c1`, 1.49% (inactive).
On to `COC(=O)[C@]1(Cc2ccccc2)NC=C(C(=O)c2ccccc2)[C@@H]1c1cccc(OC)c1`, for which the activation is 1.41% (inactive).
In the case of `OCCN1CCN(c2ncnc3c2ncn3[C@H]2CN(Cc3ccco3)C[C@@H](CO)O2)CC1` it was 0.95% (inactive); in that of `O=C(COC(=O)c1cccc(Cl)c1)NC(=O)NCc1ccccc1`, 0.55% (inactive); in that of `O=C(CSCc1ccccc1)N1CCc2ccccc21`, 17.5% (active).
In the case of `COC[C@@H]1CCCN1c1ccc2c(c1)O[C@H](C)CCN(C1CC1)S2(=O)=O` it was 1.95% (inactive); in that of `O=C(Nc1cccc(Cl)c1)OC1CC2CC1[C@H]1CCCCN1[C@H]2Cc1ccccc1` (stereo partly drawn), -4.33% (inactive); in that of `Cc1ccc(C)c(NC(=O)CCC(=O)N/N=C2/CC(=O)CC(C)(C)C2)c1`, -0.63% (inactive).
In the case of `O=[N+]([O-])c1cc2ccccc2nc1-c1ccccc1` it was 4.98% (inactive).
Take `CCOC(=O)C1CCN(C(=O)COC(=O)C2CCN(S(=O)(=O)c3ccc4c(c3)OCCO4)CC2)CC1`: the activation is 1.65% (inactive).
For `C=CCN1C(=O)[C@@H](CC(=O)NCC2CCCCC2)[C@]2(C(=O)OC)CCCCC=C12`, the activation was 2.02% (inactive).
For `O=C(NC1=CC(=O)c2ccccc2C1=O)c1ccccc1`, the activation is -6.53% (inactive).
For the compound `CCOC(=O)c1sc(/N=C/Nc2nc(C)c(C(=O)OCC)s2)nc1C`, the activation is 0.82% (inactive).
In the case of `CC(=O)Nc1cccc(C(=O)OCN2C(=O)c3ccccc3C2=O)c1` it was -0.37% (inactive); in that of `CN(CCc1ccccc1)c1ccc([N+](=O)[O-])cn1`, 2.43% (inactive); in that of `O=C(Nc1ccon1)c1sc2ccccc2c1Cl`, 11.2% (active).
Turning to `Cn1ncc2c(NNC(=O)Cc3cccc4ccccc34)ncnc21`, the activation was -0.95% (inactive).
For the compound `O=C(Nc1ccc(Cl)c(Cl)c1)c1ccccc1NC(=O)C1CC=CCC1C(=O)O` (stereo not drawn), the activation was 15.7% (active).
As for `Cc1nc2c(C(=O)NCc3cccs3)cnn2c(C)c1Cc1ccc(F)cc1`, the activation is -1.35% (inactive).
Turning to `COC(=O)c1sc(NC(=O)c2ccc(OC)cc2OC)nc1C`, the activation is 19.3% (active).
Turning to `CCCCC(=O)N[C@@H]1CC[C@@]23CCCN2C(=O)CCC[C@H]3[C@H]1C`, the activation is 0.52% (inactive).
Take `CC(=O)c1cc(C#N)c(SCC(=O)Nc2nccs2)nc1C`: the activation was 8.08% (inactive).
For `COC(=O)c1ccc(NC(=S)NN2CCOCC2)cc1`, the activation was 10.6% (active).
In the case of `Cc1ccc(-c2nnc(SCC(=O)Nc3ccc(Oc4ccccc4)cc3)n2Cc2ccco2)cc1` it was -0.14% (inactive).
In the case of `COCc1cc(N2CCN(C(=O)OC(C)(C)C)C[C@@H]2C)ccc1N1CCN(Cc2ccccc2)[C@H](C)C1` it was 4.83% (inactive); in that of `Cc1cccc(N2O[C@H]3C=CC2CCCC3)n1`, -0.73% (inactive); in that of `CC(CCN1CCC(C(O)(c2ccccc2)c2ccccc2)CC1)Oc1ccc([N+](=O)[O-])cc1Cl` (stereo not drawn), 4% (inactive).
Turning to `CC(C)(C)C(=O)c1cnc(Nc2ccccc2)s1`, the activation is 15.3% (active).

The values above are taken from PubChem BioAssay AID687014 (The Scripps Research Institute Molecular Screening Center, 2013).
